Results published in publication PMC11006913.

Key:
Test in all cases: PBM; 200 nM protein, PBS
Details in all cases: dsDNA, one strand shown
NKX2-5 [1] = molecular target: NKX2-5 (Homo sapiens, UniProt P52952 125-210, R139K)
NKX2-5 [2] = molecular target: NKX2-5 (Homo sapiens, UniProt P52952 125-210)
HOXA7 [3] = molecular target: HOXA7 (Homo sapiens, UniProt P31268 116-202)
PRRX1 [4] = molecular target: PRRX1 (Homo sapiens, UniProt P54821 80-166, F113S)
HOXB6 [5] = molecular target: HOXB6 (Homo sapiens, UniProt P17509 132-218, K202E)
ALX1 [6] = molecular target: ALX1 (Homo sapiens, UniProt Q15699 118-204, L144V)
ALX3 [7] = molecular target: ALX3 (Homo sapiens, UniProt O95076 139-225, N203Q)
ALX1 [8] = molecular target: ALX1 (Homo sapiens, UniProt Q15699 118-204, L144R)
HOXC10 = HOXC10 (Homo sapiens, UniProt Q9NYD6 254-340, K271E)
ALX3 [9] = molecular target: ALX3 (Homo sapiens, UniProt O95076 139-225)
PROP1 [10] = molecular target: PROP1 (Homo sapiens, UniProt O75360 56-141)
PROP1 [11] = molecular target: PROP1 (Homo sapiens, UniProt O75360 56-141, R99H)
ALX3 [12] = molecular target: ALX3 (Homo sapiens, UniProt O95076 139-225, L168Q)
ALX3 [13] = molecular target: ALX3 (Homo sapiens, UniProt O95076 139-225, L168V)
PROP1 [14] = molecular target: PROP1 (Homo sapiens, UniProt O75360 56-141, F88S)
HOXA7 [15] = molecular target: HOXA7 (Homo sapiens, UniProt P31268 116-202, W177C)
ALX1 [16] = molecular target: ALX1 (Homo sapiens, UniProt Q15699 118-204)
ALX3 [17] = molecular target: ALX3 (Homo sapiens, UniProt O95076 139-225, N203S)
PRRX1 [18] = molecular target: PRRX1 (Homo sapiens, UniProt P54821 80-166)
HOXB6 [19] = molecular target: HOXB6 (Homo sapiens, UniProt P17509 132-218)
Chain of HOXB6 (Homo sapiens, UniProt P17509 132-218) (P17509 132-218): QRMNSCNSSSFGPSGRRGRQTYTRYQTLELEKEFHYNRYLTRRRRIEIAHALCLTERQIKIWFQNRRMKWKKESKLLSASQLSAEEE

Chain of ALX3 (Homo sapiens, UniProt O95076 139-225, N203Q) (O95076 139-225 N203Q): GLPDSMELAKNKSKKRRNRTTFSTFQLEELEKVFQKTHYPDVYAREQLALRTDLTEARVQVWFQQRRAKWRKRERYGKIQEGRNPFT
Chain of ALX3 (Homo sapiens, UniProt O95076 139-225) (O95076 139-225): as the sequence (O95076 139-225 N203Q) above, with Q65N counted along it
Chain of NKX2-5 (Homo sapiens, UniProt P52952 125-210, R139K) (P52952 125-210 R139K): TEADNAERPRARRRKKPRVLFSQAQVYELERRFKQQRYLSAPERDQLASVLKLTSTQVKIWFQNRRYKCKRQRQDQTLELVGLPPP
Chain of ALX3 (Homo sapiens, UniProt O95076 139-225, L168Q) (O95076 139-225 L168Q): as the sequence (O95076 139-225 N203Q) above, with L30Q, Q65N counted along it
Chain of PROP1 (Homo sapiens, UniProt O75360 56-141) (O75360 56-141): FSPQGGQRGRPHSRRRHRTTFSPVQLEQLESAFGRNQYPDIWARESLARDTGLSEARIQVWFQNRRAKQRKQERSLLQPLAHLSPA
Chain of PROP1 (Homo sapiens, UniProt O75360 56-141, R99H) (O75360 56-141 R99H): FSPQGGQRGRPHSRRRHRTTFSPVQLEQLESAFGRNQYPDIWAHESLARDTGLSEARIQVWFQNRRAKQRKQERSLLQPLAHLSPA
Chain of PROP1 (Homo sapiens, UniProt O75360 56-141, F88S) (O75360 56-141 F88S): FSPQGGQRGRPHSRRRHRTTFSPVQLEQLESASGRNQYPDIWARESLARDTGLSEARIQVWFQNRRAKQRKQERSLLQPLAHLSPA
Chain of ALX3 (Homo sapiens, UniProt O95076 139-225, L168V) (O95076 139-225 L168V): as the sequence (O95076 139-225 N203Q) above, with L30V, Q65N counted along it
Chain of ALX1 (Homo sapiens, UniProt Q15699 118-204, L144R) (Q15699 118-204 L144R): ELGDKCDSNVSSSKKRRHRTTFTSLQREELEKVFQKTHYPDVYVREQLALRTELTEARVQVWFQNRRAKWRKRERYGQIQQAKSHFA
Chain of ALX1 (Homo sapiens, UniProt Q15699 118-204) (Q15699 118-204): as the sequence (Q15699 118-204 L144R) above, with R27L counted along it
Chain of HOXB6 (Homo sapiens, UniProt P17509 132-218, K202E) (P17509 132-218 K202E): as the sequence (P17509 132-218) above, with K71E counted along it
Chain of HOXA7 (Homo sapiens, UniProt P31268 116-202, W177C) (P31268 116-202 W177C): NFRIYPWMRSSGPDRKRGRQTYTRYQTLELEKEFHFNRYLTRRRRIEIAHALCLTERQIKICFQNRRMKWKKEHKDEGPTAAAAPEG
Chain of ALX3 (Homo sapiens, UniProt O95076 139-225, N203S) (O95076 139-225 N203S): as the sequence (O95076 139-225 N203Q) above, with Q65S counted along it
Chain of HOXA7 (Homo sapiens, UniProt P31268 116-202) (P31268 116-202): as the sequence (P31268 116-202 W177C) above, with C62W counted along it
Chain of PRRX1 (Homo sapiens, UniProt P54821 80-166) (P54821 80-166): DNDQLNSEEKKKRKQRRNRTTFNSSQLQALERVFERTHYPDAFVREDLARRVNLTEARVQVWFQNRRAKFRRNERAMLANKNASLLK
Chain of ALX1 (Homo sapiens, UniProt Q15699 118-204, L144V) (Q15699 118-204 L144V): as the sequence (Q15699 118-204 L144R) above, with R27V counted along it
Chain of HOXC10 (Q9NYD6 254-340 K271E): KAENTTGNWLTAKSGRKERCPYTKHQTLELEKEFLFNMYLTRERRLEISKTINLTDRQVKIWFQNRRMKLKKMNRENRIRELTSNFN
Chain of NKX2-5 (Homo sapiens, UniProt P52952 125-210) (P52952 125-210): as the sequence (P52952 125-210 R139K) above, with K15R counted along it
Chain of PRRX1 (Homo sapiens, UniProt P54821 80-166, F113S) (P54821 80-166 F113S): as the sequence (P54821 80-166) above, with F34S counted along it

## CCCTGGGC
NKX2-5 [1]
  binding signal: 8.86 upbm affinity estimate (log intensity, higher = more binding, comparable within an allelic series)
NKX2-5 [2]
  binding signal: 8.96 upbm affinity estimate (log intensity, higher = more binding, comparable within an allelic series)

## AGGCGAGC
NKX2-5 [1]
  binding signal: 9.02 upbm affinity estimate (log intensity, higher = more binding, comparable within an allelic series)
NKX2-5 [2]
  binding signal: 8.95 upbm affinity estimate (log intensity, higher = more binding, comparable within an allelic series)

## ACCGCGGC
NKX2-5 [1]
  binding signal: 8.83 upbm affinity estimate (log intensity, higher = more binding, comparable within an allelic series)
NKX2-5 [2]
  binding signal: 8.84 upbm affinity estimate (log intensity, higher = more binding, comparable within an allelic series)

## CGCGCAGC
NKX2-5 [1]
  binding signal: 8.7 upbm affinity estimate (log intensity, higher = more binding, comparable within an allelic series)
NKX2-5 [2]
  binding signal: 8.72 upbm affinity estimate (log intensity, higher = more binding, comparable within an allelic series)

## AATCTTGA
NKX2-5 [1]
  binding signal: 10.5 upbm affinity estimate (log intensity, higher = more binding, comparable within an allelic series)
NKX2-5 [2]
  binding signal: 10.5 upbm affinity estimate (log intensity, higher = more binding, comparable within an allelic series)

## AATTAATA
HOXA7 [3]
  binding signal: 11.7 upbm affinity estimate (log intensity, higher = more binding, comparable within an allelic series)
PRRX1 [4]
  binding signal: 11.4 upbm affinity estimate (log intensity, higher = more binding, comparable within an allelic series)
HOXB6 [5]
  binding signal: 10.2 upbm affinity estimate (log intensity, higher = more binding, comparable within an allelic series)
ALX1 [6]
  binding signal: 11.8 upbm affinity estimate (log intensity, higher = more binding, comparable within an allelic series)
ALX3 [7]
  binding signal: 8.72 upbm affinity estimate (log intensity, higher = more binding, comparable within an allelic series)
ALX1 [8]
  binding signal: 11.6 upbm affinity estimate (log intensity, higher = more binding, comparable within an allelic series)
HOXC10
  binding signal: 12 upbm affinity estimate (log intensity, higher = more binding, comparable within an allelic series)
ALX3 [9]
  binding signal: 12.5 upbm affinity estimate (log intensity, higher = more binding, comparable within an allelic series)
PROP1 [10]
  binding signal: 11.3 upbm affinity estimate (log intensity, higher = more binding, comparable within an allelic series)
PROP1 [11]
  binding signal: 11.4 upbm affinity estimate (log intensity, higher = more binding, comparable within an allelic series)
ALX3 [12]
  binding signal: 10.7 upbm affinity estimate (log intensity, higher = more binding, comparable within an allelic series)
ALX3 [13]
  binding signal: 10.3 upbm affinity estimate (log intensity, higher = more binding, comparable within an allelic series)
PROP1 [14]
  binding signal: 8.02 upbm affinity estimate (log intensity, higher = more binding, comparable within an allelic series)
HOXA7 [15]
  binding signal: 8.99 upbm affinity estimate (log intensity, higher = more binding, comparable within an allelic series)
ALX1 [16]
  binding signal: 12.3 upbm affinity estimate (log intensity, higher = more binding, comparable within an allelic series)
ALX3 [17]
  binding signal: 8.82 upbm affinity estimate (log intensity, higher = more binding, comparable within an allelic series)
PRRX1 [18]
  binding signal: 13.4 upbm affinity estimate (log intensity, higher = more binding, comparable within an allelic series)
HOXB6 [19]
  binding signal: 12.1 upbm affinity estimate (log intensity, higher = more binding, comparable within an allelic series)

## ATAATTAA
HOXA7 [3]
  binding signal: 12.1 upbm affinity estimate (log intensity, higher = more binding, comparable within an allelic series)
PRRX1 [4]
  binding signal: 12 upbm affinity estimate (log intensity, higher = more binding, comparable within an allelic series)
HOXB6 [5]
  binding signal: 10.3 upbm affinity estimate (log intensity, higher = more binding, comparable within an allelic series)
ALX1 [6]
  binding signal: 12.3 upbm affinity estimate (log intensity, higher = more binding, comparable within an allelic series)
ALX3 [7]
  binding signal: 8.66 upbm affinity estimate (log intensity, higher = more binding, comparable within an allelic series)
ALX1 [8]
  binding signal: 11.9 upbm affinity estimate (log intensity, higher = more binding, comparable within an allelic series)
HOXC10
  binding signal: 12.3 upbm affinity estimate (log intensity, higher = more binding, comparable within an allelic series)
ALX3 [9]
  binding signal: 12.9 upbm affinity estimate (log intensity, higher = more binding, comparable within an allelic series)
PROP1 [10]
  binding signal: 11.9 upbm affinity estimate (log intensity, higher = more binding, comparable within an allelic series)
PROP1 [11]
  binding signal: 11.9 upbm affinity estimate (log intensity, higher = more binding, comparable within an allelic series)
ALX3 [12]
  binding signal: 11.2 upbm affinity estimate (log intensity, higher = more binding, comparable within an allelic series)
ALX3 [13]
  binding signal: 10.9 upbm affinity estimate (log intensity, higher = more binding, comparable within an allelic series)
PROP1 [14]
  binding signal: 8.13 upbm affinity estimate (log intensity, higher = more binding, comparable within an allelic series)
HOXA7 [15]
  binding signal: 8.99 upbm affinity estimate (log intensity, higher = more binding, comparable within an allelic series)
ALX1 [16]
  binding signal: 12.8 upbm affinity estimate (log intensity, higher = more binding, comparable within an allelic series)
ALX3 [17]
  binding signal: 8.77 upbm affinity estimate (log intensity, higher = more binding, comparable within an allelic series)
PRRX1 [18]
  binding signal: 13.7 upbm affinity estimate (log intensity, higher = more binding, comparable within an allelic series)
HOXB6 [19]
  binding signal: 12.4 upbm affinity estimate (log intensity, higher = more binding, comparable within an allelic series)

## CCCCAACG
NKX2-5 [1]
  binding signal: 8.6 upbm affinity estimate (log intensity, higher = more binding, comparable within an allelic series)
NKX2-5 [2]
  binding signal: 8.67 upbm affinity estimate (log intensity, higher = more binding, comparable within an allelic series)

## CCTCTCGA
NKX2-5 [1]
  binding signal: 11.2 upbm affinity estimate (log intensity, higher = more binding, comparable within an allelic series)
NKX2-5 [2]
  binding signal: 11.3 upbm affinity estimate (log intensity, higher = more binding, comparable within an allelic series)

## AATTAATG
HOXA7 [3]
  binding signal: 11.9 upbm affinity estimate (log intensity, higher = more binding, comparable within an allelic series)
PRRX1 [4]
  binding signal: 11.3 upbm affinity estimate (log intensity, higher = more binding, comparable within an allelic series)
HOXB6 [5]
  binding signal: 10.1 upbm affinity estimate (log intensity, higher = more binding, comparable within an allelic series)
ALX1 [6]
  binding signal: 11.9 upbm affinity estimate (log intensity, higher = more binding, comparable within an allelic series)
ALX3 [7]
  binding signal: 8.41 upbm affinity estimate (log intensity, higher = more binding, comparable within an allelic series)
ALX1 [8]
  binding signal: 11.5 upbm affinity estimate (log intensity, higher = more binding, comparable within an allelic series)
HOXC10
  binding signal: 12 upbm affinity estimate (log intensity, higher = more binding, comparable within an allelic series)
ALX3 [9]
  binding signal: 12.6 upbm affinity estimate (log intensity, higher = more binding, comparable within an allelic series)
PROP1 [10]
  binding signal: 11.4 upbm affinity estimate (log intensity, higher = more binding, comparable within an allelic series)
PROP1 [11]
  binding signal: 11.3 upbm affinity estimate (log intensity, higher = more binding, comparable within an allelic series)
ALX3 [12]
  binding signal: 10.7 upbm affinity estimate (log intensity, higher = more binding, comparable within an allelic series)
ALX3 [13]
  binding signal: 10.3 upbm affinity estimate (log intensity, higher = more binding, comparable within an allelic series)
PROP1 [14]
  binding signal: 7.86 upbm affinity estimate (log intensity, higher = more binding, comparable within an allelic series)
HOXA7 [15]
  binding signal: 8.87 upbm affinity estimate (log intensity, higher = more binding, comparable within an allelic series)
ALX1 [16]
  binding signal: 12.5 upbm affinity estimate (log intensity, higher = more binding, comparable within an allelic series)
ALX3 [17]
  binding signal: 8.55 upbm affinity estimate (log intensity, higher = more binding, comparable within an allelic series)
PRRX1 [18]
  binding signal: 13.4 upbm affinity estimate (log intensity, higher = more binding, comparable within an allelic series)
HOXB6 [19]
  binding signal: 12.2 upbm affinity estimate (log intensity, higher = more binding, comparable within an allelic series)
